Measured values as given in PubChem BioAssay (NCI).
About 83,000 compounds went through this panel and 20% of them were active in at least one assay; those are over-represented in the sample as a whole.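 Cell lines were cultured in 96-well plates, exposed to a single compound concentration, and assessed for percent growth 48 hours later.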 Active and inactive are the calls of the source. The calls were made as follows: active = growth percent below 10; inactive = the rest.

What follows are compounds tested on RPMI-8226 leukemia (assay: NCI-60 one-dose screen, 48 h (100 = growth as untreated, 0 = no growth, -100 = all killed)). Conditions: 10 µM unless noted.

SMILES	growth
CCOP1(=O)CC(C)=C(Cl)C(P(=O)(O)O)C1 (stereo not drawn)	81.9% (inactive)
C/C=C(/C)C(=O)OC1C=C(CO)C(=O)C(OC(=O)C(C)(O)C(C)Cl)C1C(C)C (stereo not drawn)	-33.5% (active)
CN1CCN(Cc2ccc(NC(=O)c3ccc(C#Cc4c(N)ncc5ccc(F)cc45)cc3)cc2C(F)(F)F)CC1	-43.3% (active)
CCCCCCCCC(=O)Nc1ccc(O)cc1	82.3% (inactive)
COc1cc(/C=C/C(=O)c2ccc(F)cc2)ccc1OCCCCOc1cc2c(cc1OC)C(=O)N1CCCC1C=N2 (stereo not drawn)	-27.4% (active)
COc1ccc(-c2cc(C#N)c(NNC(C)=O)[nH]2)cc1	123% (inactive)
CCN(CC)CCNc1ncnc2c1cnn2-c1ccc(Cl)cc1	96.7% (inactive)
COc1ccc2c(N)ncc(C#Cc3cc(C(=O)Nc4ccc(CN5CCN(C)CC5)c(C(F)(F)F)c4)cnc3C)c2c1	-45.1% (active)
COc1cc2c(cc1OC)C(Cc1cc(OC)c(OC)cc1[N+](=O)[O-])=NCC2	78.1% (inactive)
Cc1ccc(C(=O)C(Br)C(Br)c2ccccc2)cc1 (stereo not drawn)	48.2% (inactive)
Br/C(=N\Nc1nn[nH]n1)c1ccccc1	102% (inactive)
O=C(Nc1cccc(Cn2c(=O)[nH]c3ccc(Oc4ncccn4)cc3c2=O)c1)c1cccc(F)c1	52.3% (inactive)
COc1ccc(C(=O)N2N=C(c3ccc(Br)cc3)CC2c2cn(-c3ccccc3)nc2-c2ccccc2)cc1 (stereo not drawn)	67.9% (inactive)
CCOC(=O)CNS(=O)(=O)CC(=O)c1ccccc1	96.1% (inactive)
COc1ccc(C(=O)c2no[n+]([O-])c2C(=O)c2ccc(OC)cc2)cc1	-68.1% (active)
C=C(NC(=O)[C@H](C(C)C)N(C)c1cccc2[nH]ccc12)C(=O)OC	6.33% (active)
COC1=C(OC)C(=O)c2ccccc2C1=O	97.5% (inactive)
COC(=O)c1c[n+]([O-])ccc1OC	111% (inactive)
O=C(CN1CCN(c2cccc(Cl)c2)CC1)N1CCN(c2nnc(-c3ccc(Cl)cc3)c(-c3ccc(Cl)cc3)n2)CC1	-33.5% (active)
CCOC(=O)c1csc(-c2ccc(COC(=O)c3ccccc3)o2)n1	111% (inactive)
CCCCCCCCCCCCCCCCCC(=O)Nc1ccc(O)cc1	77.8% (inactive)
OCCN1CCCN(CCCN2c3ccccc3Sc3ccc(C(F)(F)F)cc32)CC1	42.2% (inactive)
Cc1c(CN(C)C)cc(C(C)C)cc1C(C)C	94.5% (inactive)
CC(=O)Oc1cc2ccccc2cc1C(C)C	109% (inactive)
COc1cc2cc3cc4cc(OC)c(OC)cc4c(C)[n+]3cc2cc1OC (tested in a mixture with another compound)	43% (inactive)
COc1ccc(NC(=O)/C=C(C)/C=C/C=C(C)/C=C/C2=C(C)CCCC2(C)C)cc1	43.9% (inactive)
Cc1ccc(C(=O)Nc2ccc(CN3CCN(C)CC3)c(C(F)(F)F)c2)cc1C#Cc1cnc(N)c2ccc(F)cc12	-59.4% (active)
Cc1ncc(C(=O)Nc2ccc(CN3CCN(C)CC3)c(C(F)(F)F)c2)cc1C#Cc1c(N)ncc2ccccc12	-47.5% (active)

These compounds were tested on OVCAR-8 ovarian in the same assay as above. Conditions: 10 µM unless noted.

SMILES	growth
O=C(N/N=C/c1ccccc1Cl)c1cccc2ccccc12	82.2% (inactive)
CCOP1(=O)CC(C)=C(Cl)C(P(=O)(O)O)C1 (stereo not drawn)	91.8% (inactive)
NC(N)=Nc1ccc(/C=C2\C=Cc3ccccc32)cc1	71.7% (inactive)
C/C=C(/C)C(=O)OC1C=C(CO)C(=O)C(OC(=O)C(C)(O)C(C)Cl)C1C(C)C (stereo not drawn)	3.78% (active)
CN1CCN(Cc2ccc(NC(=O)c3ccc(C#Cc4c(N)ncc5ccc(F)cc45)cc3)cc2C(F)(F)F)CC1	-28.4% (active)
CCCCCCCCC(=O)Nc1ccc(O)cc1	95% (inactive)
COc1cc(/C=C/C(=O)c2ccc(F)cc2)ccc1OCCCCOc1cc2c(cc1OC)C(=O)N1CCCC1C=N2 (stereo not drawn)	8.79% (active)
COc1ccc(-c2cc(C#N)c(NNC(C)=O)[nH]2)cc1	110% (inactive)
COc1cc(-c2nc(/C=C3/C(=O)Nc4ccccc43)c3ccccn23)cc(OC)c1OC	32.8% (inactive)
Nc1cc2c(cc1Br)[nH]c(=O)c1ccccc12	39.9% (inactive)
COc1ccc(C(=O)CN2C(=O)NC(c3ccccc3)(c3ccccc3)C2=O)cc1	95.2% (inactive)
CC[C@@H](C)/C=C(C)/C=C/C(=O)c1c(O)c(-c2ccc(OC(=O)[C@@]34CC[C@@](C)(C(=O)O3)C4(C)C)cc2)cn(O)c1=O	20.4% (inactive)
COc1ccc2c(N)ncc(C#Cc3cc(C(=O)Nc4ccc(CN5CCN(C)CC5)c(C(F)(F)F)c4)cnc3C)c2c1	-34.7% (active)
COc1cc2c(cc1OC)C(Cc1cc(OC)c(OC)cc1[N+](=O)[O-])=NCC2	98% (inactive)
Cc1ccc(C(=O)C(Br)C(Br)c2ccccc2)cc1 (stereo not drawn)	96.6% (inactive)
Br/C(=N\Nc1nn[nH]n1)c1ccccc1	103% (inactive)
O=C(Nc1cccc(Cn2c(=O)[nH]c3ccc(Oc4ncccn4)cc3c2=O)c1)c1cccc(F)c1	78.7% (inactive)
COc1ccc(C(=O)N2N=C(c3ccc(Br)cc3)CC2c2cn(-c3ccccc3)nc2-c2ccccc2)cc1 (stereo not drawn)	31.5% (inactive)

SMILES	growth
CCOC(=O)CNS(=O)(=O)CC(=O)c1ccccc1	108% (inactive)
C=C(NC(=O)[C@H](C(C)C)N(C)c1cccc2[nH]ccc12)C(=O)OC	102% (inactive)
COC1=C(OC)C(=O)c2ccccc2C1=O	93.3% (inactive)
O=C(Cc1ccccc1[N+](=O)[O-])c1ccc2c(c1)OCO2	104% (inactive)
COC(=O)c1c[n+]([O-])ccc1OC	110% (inactive)
CC(C)C(=O)c1ccc(Cl)s1	102% (inactive)
CCOC(=O)c1csc(-c2ccc(COC(=O)c3ccccc3)o2)n1	111% (inactive)
OCCN1CCN(CC/C=C2/c3ccccc3Sc3ccc(C(F)(F)F)cc32)CC1	88.5% (inactive)
CCCCCCCCCCCCCCCCCC(=O)Nc1ccc(O)cc1	91.3% (inactive)
OCCN1CCCN(CCCN2c3ccccc3Sc3ccc(C(F)(F)F)cc32)CC1	91% (inactive)
Cc1c(CN(C)C)cc(C(C)C)cc1C(C)C	106% (inactive)
CC(=O)Oc1cc2ccccc2cc1C(C)C	104% (inactive)
COc1cc2cc3cc4cc(OC)c(OC)cc4c(C)[n+]3cc2cc1OC (tested in a mixture with another compound)	76.2% (inactive)
COc1ccc(NC(=O)/C=C(C)/C=C/C=C(C)/C=C/C2=C(C)CCCC2(C)C)cc1	37% (inactive)
O=C1C(Cl)=C(SC2=NCCN2)C(=O)c2ccccc21	65.8% (inactive)
Cc1ccc(C(=O)Nc2ccc(CN3CCN(C)CC3)c(C(F)(F)F)c2)cc1C#Cc1cnc(N)c2ccc(F)cc12	-70.9% (active)
Cc1ncc(C(=O)Nc2ccc(CN3CCN(C)CC3)c(C(F)(F)F)c2)cc1C#Cc1c(N)ncc2ccccc12	-85.7% (active)
